Assay results taken from PubChem BioAssay AID1851 (National Center for Advancing Translational Sciences (NCATS), 2009).
About 5,700 (36%) of roughly 16,000 compounds were called active. Not shown: some 24% with an inconclusive outcome. This is one part of the list. A number with no mark means an inactive call. Calls follow the shape of the dose curve; as a rule, active = well fitted curve in the direction sought with a large enough effect; inconclusive = small, poorly fitted or top-dose-only effect, or effect the other way; inactive = no such curve, though single readings can be large or run the other way.

Biological target: Cytochrome P450 1A2 (Homo sapiens) (UniProt P05177)
Test: Cytochrome panel assay with activity outcomes
Conditions: recombinant CYP, pro-luciferin dealkylation, luminescence, p450-cyp1a2; series mostly up to 57.1 µM; activity, negative = inhibition: at the top concentration
% is scaled to controls: 0 for no effect and ±100 for the full control effect.

Chain of Cytochrome P450 1A2 (Homo sapiens) (P05177 whole entry, looked up): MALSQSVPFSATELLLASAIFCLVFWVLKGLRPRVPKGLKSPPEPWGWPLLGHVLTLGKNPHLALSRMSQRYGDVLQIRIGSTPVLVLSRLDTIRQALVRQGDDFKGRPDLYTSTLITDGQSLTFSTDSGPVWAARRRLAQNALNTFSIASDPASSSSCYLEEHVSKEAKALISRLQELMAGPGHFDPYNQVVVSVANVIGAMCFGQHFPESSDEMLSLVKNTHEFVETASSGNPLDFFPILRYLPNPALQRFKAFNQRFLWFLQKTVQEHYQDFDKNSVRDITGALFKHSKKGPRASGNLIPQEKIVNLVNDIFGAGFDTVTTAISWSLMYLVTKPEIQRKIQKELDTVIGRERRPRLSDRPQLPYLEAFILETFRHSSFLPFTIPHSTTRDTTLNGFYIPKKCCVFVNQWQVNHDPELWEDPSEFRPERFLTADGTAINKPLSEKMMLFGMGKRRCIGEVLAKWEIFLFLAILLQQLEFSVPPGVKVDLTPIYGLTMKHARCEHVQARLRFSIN

Compound	activity, negative = inhibition	AC50
Cc1noc(C)c1-c1nccc(N(C)C)n1		0.631 µM (active)
O=C(NCCCN1CCN(Cc2ccccc2)CC1)C1CCN(S(=O)(=O)N2CCCC2)CC1		inactive
Cc1ccc(C)n1NC(=O)c1ccccc1	-14.9%	
COc1ccc2[nH]cc(CCNc3cc(-c4ccc(C(=O)N(C)C)cc4)ncn3)c2c1		20 µM (active)
Nc1[nH]n2c(=O)c3c(nc2c1N=Nc1ccccc1)CCCC3		5.62 µM (active)
CC1=Nc2ccccc2/C1=C\c1nc(-c2ccc(C(F)(F)F)cc2)oc1O		0.891 µM (active)
O=C(NCC1CCCO1)C(c1cccnc1)N(C(=O)Cc1cccs1)c1cccnc1 (stereo unspecified)	3.77%	
O=C(O)C/C(=C\c1ccco1)C(=O)O	-11.8% [at 2.29 µM]	
Cc1cc(NC(=S)Nc2ccccc2)ccc1Br		5.62 µM (active)
COc1ccc2[nH]cc(CCNc3cc(-c4cccc(C#N)c4)ncn3)c2c1		0.794 µM (active)
COCCn1c(=O)c(CCc2ccccc2)nc2cnc(Oc3ccc(OC)cc3)nc21		15.8 µM (active)
C[C@H](N)C(=O)O	-18.8%	
COc1cccc(Cn2c(=O)c(-c3cc(F)cc(F)c3)nc3cnc(N4CCNCC4)nc32)c1	-17.6%	
Cn1c(/C(C#N)=C(\O)c2ccc(S(=O)(=O)N3CCCCC3)cc2)nc2ccccc21	-8.63%	
O=C(N/C(=C\c1cccnc1)C(=O)N1CCOCC1)c1cccc(Br)c1	-21.1%	
CN1CCN(c2ncc3nc(CCc4ccccc4)c(=O)n(C)c3n2)CC1		12.6 µM (active)
NC(=O)c1ccc(C2SCC(=O)N2Cc2ccccc2)cc1 (stereo unspecified)	-13.7%	
CN1CCN(c2ncc3nc(-c4cn(C)c5ccccc45)c(=O)n(CCc4ccccc4)c3n2)CC1	-19.4%	
CCN(CC)C(=O)N1CCN(C)CC1	-5.59% [at 25.6 µM]	
Nc1[nH]c(=O)nc2c1ncn2[C@H]1O[C@@H](CO)[C@@H](O)[C@@H]1O	-0.635% [at 11.4 µM]	
N[C@@H](C(=O)O)c1ccc(C(=O)O)c(O)c1	-18.4%	

Compound	activity, negative = inhibition	AC50
COc1ccc(CN(C(=O)Cc2cccs2)C(C(=O)NC2CCCC2)c2ccncc2)cc1 (stereo unspecified)	-15.6%	
c1ccc(C[n+]2cccc(-c3cc4ccccc4[nH]3)c2)cc1		1.26 µM (active)
CC(C)CC(=O)N1CCC(O)(CS(=O)(=O)Cc2ccc(Cl)cc2)CC1	11%	
Cc1ccc(NC(=O)c2cccc(N(C)C)c2)cc1NC(=O)c1ccc(O)cc1		1.26 µM (active)
N=C1/C(=C/c2cccs2)C(=O)N=C2SN=C(SCc3ccccc3)N12		15.8 µM (active)
Cc1ccc(CNC(=O)Cc2csc(Nc3nc(=S)[nH]c4ccccc34)n2)cc1		3.16 µM (active)
CCCC(=O)Nc1ccc(C(=O)Nc2cc(C(F)(F)F)ccc2Cl)cc1	-21.8%	
Cc1cc(C)n(-c2nnc(C)n2/N=C/c2ccccc2OCc2ccccc2Cl)n1		2 µM (active)
COc1ccc(S(=O)(=O)N(CC(=O)N2CCCC2)Cc2ccccc2)cc1	2.54%	
CC(=O)NCCc1c(Cc2ccccc2)[nH]c2ccccc12		12.6 µM (active)
CC(=O)Nc1ccc(-c2nnc(SCC(=O)c3ccc4c(c3)Cc3ccccc3-4)n2C)cc1		11.2 µM (active)
CCOC(=O)C1CCN(Cc2cnc(Oc3ccc(OC)cc3)s2)CC1	-7.6%	
Cc1cccc(NC(=O)CCSc2nc(C)cc(C)n2)c1		14.1 µM (active)
O=C(O)c1cc(S(=O)(=O)N2CCCCC2)ccc1F	14.6%	
COC(=O)c1cc2c(ccn2-c2ccc(F)cc2)n1C(C)C		1 µM (active)
CC1(C)CC(=O)C(CCC(=O)c2ccccc2)C(C)(C)N1 (stereo unspecified)	-7.19%	
COc1cccc(-c2cncnc2NCc2cccs2)c1		1.26 µM (active)
Cc1noc(C)c1C(=O)N1CCC2(CCCN(C(c3ccccc3)c3ccccc3)C2)CC1	-8.2%	
CCOC(=O)c1[nH]c2cc3c(cc2c1NC(=O)CN1CCc2ccccc2C1)OCO3		2.82 µM (active)
COc1ccc(NC(=O)N2CC3(CCN(C(=O)c4cnccn4)CC3)C2)cc1	-0.562%	
CCC(=O)N(Cc1ccco1)c1nc(-c2ccccc2)cs1		1.26 µM (active)

Compound	activity, negative = inhibition	AC50
O=[N+]([O-])c1ccc(N2CCN(CCOc3nonc3-c3ccccc3)CC2)c(Cl)c1	-19.6%	
c1cnc2ccc(C(c3nnnn3C3CCCC3)N3CCN4CCCC4C3)cc2c1 (stereo unspecified)	-6%	
C[N+](C)(N)Cc1csc(-c2ccc(Cl)cc2)n1	-4.22% [at 2.29 µM]	
Cc1ccccc1S(=O)(=O)Oc1ccccc1C(=O)Oc1ccccc1		3.55 µM (active)
COc1ccc(NC(=O)C(c2ccc(OC)cc2)N(C)C(=O)CNC(C)=O)cc1 (stereo unspecified)	-5.37%	
O=C1Nc2cc(Cl)c(Cl)cc2N(O)N1c1ccc(Cl)c(Cl)c1	-19.1%	
Oc1ccccc1CNn1cnnc1	-6.12%	
COC(=O)[C@@H]1CC[C@H](C)[C@@H](c2ccc(C)cc2)N1C(=O)c1ccc(/C=N\OC[C@@H](O)COCc2ccco2)cc1	-1.66% [at 11.4 µM]	
Cc1cc(C)nc(NC(=O)CCCC(=O)O)c1	-5.89%	
c1ccc(-n2ncc3c2ncn2cnnc32)cc1		6.31 µM (active)
O=S(=O)(c1ccccc1)N1CCC[C@@]2(CCN(Cc3nccs3)C2)C1		15.8 µM (active)
Cc1ccc(C(=O)O[C@@H](C(=O)O)[C@@H](OC(=O)c2ccc(C)cc2)C(=O)O)cc1 (tested in a mixture with another compound)	0.639%	
CN(C)Cc1ccccc1-c1cncnc1NCc1cccs1		25.1 µM (active)
Fc1cccc(/C=N\N=C/c2cccc(F)c2)c1		0.2 µM (active)
COc1ccc(/C=N/Nc2snc(SC)c2C#N)cc1OC		0.708 µM (active)
O=c1c(-c2ccc(Cl)cc2)nc2cnc(N3CCNCC3)nc2n1Cc1cccs1		12.6 µM (active)
COc1cc(CNCc2cccs2)ccc1OCC(=O)NC(C)(C)C		3.16 µM (active)
COc1ccc(CNc2ncnc3ccc(-c4cccnc4)cc23)c(OC)c1		0.398 µM (active)
CCO[P@]1(=O)OC[C@@H]2O[C@H](n3cnc4c(N)ncnc43)[C@H](O)[C@@H]2O1	-15.6% [at 2.29 µM]	
